The values that follow come from article PMC7862700, “An all-to-all approach to the identification of sequence-specific readers for epigenetic DNA modifications on cytosine”.

What all share (test): DAPPL (digital affinity profiling via proximity ligation, sequencing); 10 mM Tris-HCl pH 7.5, 50 mM NaCl, 1 mM DTT, 4% glycerol, room temperature, 30 min; GST-TFs on glutathione beads, 16-mer random dsDNA library, 0.1% formaldehyde crosslink after washing; high values mean tight binding
Assay [1] deals with T1, FLI1 (Homo sapiens, UniProt Q01543 1-452).
T1 sequence: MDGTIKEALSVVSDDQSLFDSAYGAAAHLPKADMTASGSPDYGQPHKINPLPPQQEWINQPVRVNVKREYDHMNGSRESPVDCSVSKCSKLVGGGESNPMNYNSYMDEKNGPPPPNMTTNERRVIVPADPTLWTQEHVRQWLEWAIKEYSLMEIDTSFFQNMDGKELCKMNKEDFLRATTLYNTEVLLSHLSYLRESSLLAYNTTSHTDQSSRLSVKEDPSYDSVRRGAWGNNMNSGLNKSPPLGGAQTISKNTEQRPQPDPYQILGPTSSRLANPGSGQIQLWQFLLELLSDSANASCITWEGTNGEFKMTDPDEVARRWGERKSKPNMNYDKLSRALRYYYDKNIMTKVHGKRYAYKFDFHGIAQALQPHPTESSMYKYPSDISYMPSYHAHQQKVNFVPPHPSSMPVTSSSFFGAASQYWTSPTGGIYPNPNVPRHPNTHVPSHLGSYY
As to conditions: protein: recombinant; tags: N-terminal GST; dsDNA, one strand shown. The essentials: (§1)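 Human transcription factors were made in yeast as GST fusions, captured on glutathione beads and barcoded with DNA. With a tag-only sample included, the pool was incubated with 200 nmole of a random double-stranded 16-mer DNA library in Tris/NaCl/DTT/glycerol buffer at room temperature for 30 min, then crosslinked with 0.1% formaldehyde after washing, ligated by proximity, amplified and sequenced. For binding signal, each hexamer's read frequency for a factor is divided by its frequency for the tag-only sample.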

Assay [2] concerns the target T2, ELK1 (Homo sapiens, UniProt P19419 1-428).
T2 sequence: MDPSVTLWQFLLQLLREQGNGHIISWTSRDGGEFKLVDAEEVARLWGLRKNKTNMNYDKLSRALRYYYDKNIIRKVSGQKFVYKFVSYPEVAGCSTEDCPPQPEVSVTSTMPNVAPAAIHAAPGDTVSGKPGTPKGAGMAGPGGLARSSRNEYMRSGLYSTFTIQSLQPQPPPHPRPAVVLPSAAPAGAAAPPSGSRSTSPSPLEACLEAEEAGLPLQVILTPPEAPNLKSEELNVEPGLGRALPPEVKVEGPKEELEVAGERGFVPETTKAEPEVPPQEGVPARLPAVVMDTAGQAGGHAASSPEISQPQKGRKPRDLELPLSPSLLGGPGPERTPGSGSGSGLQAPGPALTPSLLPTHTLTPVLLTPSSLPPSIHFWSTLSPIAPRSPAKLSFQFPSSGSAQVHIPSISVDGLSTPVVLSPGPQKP
To be noted: protein: recombinant; tags: N-terminal GST; dsDNA, one strand shown. In outline:
as §1

For assay [3], the target named is T3, GABPA (Homo sapiens, UniProt Q06546 1-454).
T3 sequence: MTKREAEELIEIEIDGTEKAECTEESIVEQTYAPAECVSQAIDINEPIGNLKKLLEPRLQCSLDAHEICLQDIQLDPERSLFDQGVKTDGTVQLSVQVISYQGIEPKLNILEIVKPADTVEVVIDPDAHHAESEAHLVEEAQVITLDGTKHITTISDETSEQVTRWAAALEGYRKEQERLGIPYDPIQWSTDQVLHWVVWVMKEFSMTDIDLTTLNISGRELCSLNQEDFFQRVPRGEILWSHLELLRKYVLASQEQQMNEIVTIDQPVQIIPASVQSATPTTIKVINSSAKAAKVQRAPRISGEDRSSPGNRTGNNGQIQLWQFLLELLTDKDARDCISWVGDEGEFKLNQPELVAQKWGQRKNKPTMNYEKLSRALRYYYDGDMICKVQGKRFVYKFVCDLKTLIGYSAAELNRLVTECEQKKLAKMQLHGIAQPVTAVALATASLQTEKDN
As to conditions: protein: recombinant; tags: N-terminal GST; dsDNA, one strand shown. The essentials: as §1

Assay [4] addresses T4, ERG (Homo sapiens, UniProt P11308 1-479).
T4 sequence: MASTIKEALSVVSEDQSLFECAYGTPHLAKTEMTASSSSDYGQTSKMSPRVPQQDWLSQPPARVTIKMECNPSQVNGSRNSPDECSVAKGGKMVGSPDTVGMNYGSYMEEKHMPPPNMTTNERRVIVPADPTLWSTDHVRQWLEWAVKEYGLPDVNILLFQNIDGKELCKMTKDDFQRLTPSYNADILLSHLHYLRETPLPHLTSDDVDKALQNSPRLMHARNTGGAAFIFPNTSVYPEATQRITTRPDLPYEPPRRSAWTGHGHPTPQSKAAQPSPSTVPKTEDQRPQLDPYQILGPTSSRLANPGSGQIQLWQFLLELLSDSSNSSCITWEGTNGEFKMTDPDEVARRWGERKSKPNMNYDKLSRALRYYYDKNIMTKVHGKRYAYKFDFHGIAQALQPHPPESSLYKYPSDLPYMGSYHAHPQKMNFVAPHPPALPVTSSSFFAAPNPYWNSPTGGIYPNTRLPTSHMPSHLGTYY
To be noted: protein: recombinant; tags: N-terminal GST; dsDNA, one strand shown. In outline: as §1

Assay [5] has as its target ELF1 (Homo sapiens, UniProt P32519 1-619). To be noted: protein: recombinant; tags: N-terminal GST; dsDNA, one strand shown. In outline:
as §1

The target of assay [6] is T5, EHF (Homo sapiens, UniProt Q9NZC4 1-300).
T5 sequence: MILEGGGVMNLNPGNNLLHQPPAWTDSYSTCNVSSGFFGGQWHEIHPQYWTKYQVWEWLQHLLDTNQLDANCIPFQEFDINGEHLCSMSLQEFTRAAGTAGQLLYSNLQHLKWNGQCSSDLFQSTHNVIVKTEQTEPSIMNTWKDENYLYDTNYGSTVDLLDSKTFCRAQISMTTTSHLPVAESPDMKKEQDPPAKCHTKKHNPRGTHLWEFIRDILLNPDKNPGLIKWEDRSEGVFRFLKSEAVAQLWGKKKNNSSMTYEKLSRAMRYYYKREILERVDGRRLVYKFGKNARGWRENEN
As to conditions: protein: recombinant; tags: N-terminal GST; dsDNA, one strand shown. The essentials:
as §1

The target of assay [7] is SPI1 (Homo sapiens, UniProt P17947 1-270). To be noted: protein: recombinant; tags: N-terminal GST; dsDNA, one strand shown. The essentials:
as §1

Assay [8] addresses SPIB (Homo sapiens, UniProt Q01892 1-262). As to conditions: protein: recombinant; tags: N-terminal GST; dsDNA, one strand shown. The essentials: as §1
Assay [9] has as its target T6, ELK3 (Homo sapiens, UniProt P41970 1-407).
T6 sequence: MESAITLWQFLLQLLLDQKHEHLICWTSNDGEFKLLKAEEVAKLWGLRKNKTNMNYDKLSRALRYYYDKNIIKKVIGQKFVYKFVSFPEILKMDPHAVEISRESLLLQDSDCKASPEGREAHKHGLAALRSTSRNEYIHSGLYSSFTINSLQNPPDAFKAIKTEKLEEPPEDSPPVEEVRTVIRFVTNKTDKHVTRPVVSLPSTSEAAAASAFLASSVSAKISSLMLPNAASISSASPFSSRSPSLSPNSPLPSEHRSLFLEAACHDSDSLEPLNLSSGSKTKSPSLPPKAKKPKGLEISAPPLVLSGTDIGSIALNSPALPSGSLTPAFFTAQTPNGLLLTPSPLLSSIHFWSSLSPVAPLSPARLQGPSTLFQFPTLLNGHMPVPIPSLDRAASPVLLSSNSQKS
As to conditions: protein: recombinant; tags: N-terminal GST; dsDNA, one strand shown. The essentials:
as §1

The target of assay [10] is T7, FEV (Homo sapiens, UniProt Q99581 1-238).
T7 sequence: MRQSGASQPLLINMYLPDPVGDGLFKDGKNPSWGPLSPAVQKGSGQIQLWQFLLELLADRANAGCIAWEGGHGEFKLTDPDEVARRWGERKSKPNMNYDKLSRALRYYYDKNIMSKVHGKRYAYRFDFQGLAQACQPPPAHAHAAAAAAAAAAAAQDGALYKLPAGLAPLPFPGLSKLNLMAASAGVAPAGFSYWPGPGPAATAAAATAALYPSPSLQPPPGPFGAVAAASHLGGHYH
To be noted: protein: recombinant; tags: N-terminal GST; dsDNA, one strand shown. The essentials:
as §1

For assay [11], the target named is ETV5 (Homo sapiens, UniProt P41161 1-510). To be noted: protein: recombinant; tags: N-terminal GST; dsDNA, one strand shown. In outline:
as §1

The target in assay [12] is HSF1 (Homo sapiens, UniProt Q00613 1-529). As to conditions: protein: recombinant; tags: N-terminal GST; chain copies: 3; dsDNA, one strand shown. The essentials:
as §1

The target of assay [13] is T8, SPIC (Homo sapiens, UniProt Q8N5J4 1-248).
T8 sequence: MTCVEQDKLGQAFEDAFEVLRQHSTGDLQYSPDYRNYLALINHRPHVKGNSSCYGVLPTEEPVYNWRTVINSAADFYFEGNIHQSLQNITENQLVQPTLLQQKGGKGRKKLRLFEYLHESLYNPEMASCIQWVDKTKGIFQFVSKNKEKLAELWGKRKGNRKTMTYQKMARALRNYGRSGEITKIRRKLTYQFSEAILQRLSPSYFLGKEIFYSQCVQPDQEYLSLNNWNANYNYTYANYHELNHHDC
To be noted: protein: recombinant; tags: N-terminal GST; dsDNA, one strand shown. The essentials: as §1

Assay [14] has as its target ELF4 (Homo sapiens, UniProt Q99607 1-663). As to conditions: protein: recombinant; tags: N-terminal GST; dsDNA, one strand shown. In outline:
as §1

In assay [15] the target is T9, ELK4 (Homo sapiens, UniProt P28324-2 1-405).
T9 sequence: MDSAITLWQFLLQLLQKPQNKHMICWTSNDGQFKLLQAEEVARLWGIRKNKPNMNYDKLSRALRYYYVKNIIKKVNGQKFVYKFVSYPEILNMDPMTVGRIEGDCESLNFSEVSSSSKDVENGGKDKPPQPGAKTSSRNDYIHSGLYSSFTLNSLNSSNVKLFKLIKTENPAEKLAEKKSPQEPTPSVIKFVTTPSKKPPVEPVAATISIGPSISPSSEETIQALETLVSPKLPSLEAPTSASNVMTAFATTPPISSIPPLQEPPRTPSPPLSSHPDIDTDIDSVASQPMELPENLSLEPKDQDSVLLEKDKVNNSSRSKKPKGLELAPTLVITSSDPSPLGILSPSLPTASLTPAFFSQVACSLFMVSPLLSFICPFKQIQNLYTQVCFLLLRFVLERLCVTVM
To be noted: protein: recombinant; tags: N-terminal GST; dsDNA, one strand shown. The essentials: as §1

Assay [16] concerns the target T10, ETV2 (Homo sapiens, UniProt O00321 1-342).
T10 sequence: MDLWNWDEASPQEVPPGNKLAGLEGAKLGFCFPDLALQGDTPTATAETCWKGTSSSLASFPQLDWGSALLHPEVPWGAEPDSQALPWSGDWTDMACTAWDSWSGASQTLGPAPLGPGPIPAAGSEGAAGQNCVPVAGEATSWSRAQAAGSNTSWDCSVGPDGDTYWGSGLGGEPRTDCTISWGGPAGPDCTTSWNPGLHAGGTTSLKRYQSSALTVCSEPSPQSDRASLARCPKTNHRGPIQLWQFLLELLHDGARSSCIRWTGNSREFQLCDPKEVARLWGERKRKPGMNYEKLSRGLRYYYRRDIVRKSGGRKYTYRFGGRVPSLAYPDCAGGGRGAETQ
To be noted: protein: recombinant; tags: N-terminal GST; dsDNA, one strand shown. The essentials: as §1

The target in assay [17] is T11, ELF3 (Homo sapiens, UniProt P78545 1-371).
T11 sequence: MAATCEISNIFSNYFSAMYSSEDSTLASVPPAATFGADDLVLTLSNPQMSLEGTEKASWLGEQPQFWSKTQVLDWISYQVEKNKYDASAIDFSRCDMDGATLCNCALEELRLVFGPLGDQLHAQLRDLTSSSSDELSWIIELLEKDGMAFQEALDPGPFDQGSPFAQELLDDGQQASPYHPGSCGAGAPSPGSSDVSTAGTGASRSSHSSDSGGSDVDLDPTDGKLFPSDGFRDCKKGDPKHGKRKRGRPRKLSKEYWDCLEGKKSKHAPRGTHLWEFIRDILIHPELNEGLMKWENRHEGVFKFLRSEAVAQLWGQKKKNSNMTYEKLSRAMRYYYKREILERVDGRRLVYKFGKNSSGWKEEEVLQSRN
As to conditions: protein: recombinant; tags: N-terminal GST; dsDNA, one strand shown. The essentials: as §1

The target in assay [18] is CRX (Homo sapiens, UniProt O43186 1-299). To be noted: protein: recombinant; tags: N-terminal GST; dsDNA, one strand shown. In outline: as §1
Sequence of CRX (O43186 whole entry): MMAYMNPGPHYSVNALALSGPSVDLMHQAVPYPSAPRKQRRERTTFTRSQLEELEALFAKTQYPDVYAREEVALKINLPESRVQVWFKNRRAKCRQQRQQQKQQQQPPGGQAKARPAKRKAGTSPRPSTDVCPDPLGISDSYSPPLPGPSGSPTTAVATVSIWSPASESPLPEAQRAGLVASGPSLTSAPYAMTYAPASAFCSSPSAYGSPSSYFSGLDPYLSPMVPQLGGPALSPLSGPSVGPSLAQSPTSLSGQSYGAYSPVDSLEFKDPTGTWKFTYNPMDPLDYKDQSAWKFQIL
For assay [19], the target named is ETV1 (Homo sapiens, UniProt P50549 1-477). To be noted: protein: recombinant; tags: N-terminal GST; dsDNA, one strand shown. The essentials: as §1
Sequence of ETV1 (P50549 whole entry): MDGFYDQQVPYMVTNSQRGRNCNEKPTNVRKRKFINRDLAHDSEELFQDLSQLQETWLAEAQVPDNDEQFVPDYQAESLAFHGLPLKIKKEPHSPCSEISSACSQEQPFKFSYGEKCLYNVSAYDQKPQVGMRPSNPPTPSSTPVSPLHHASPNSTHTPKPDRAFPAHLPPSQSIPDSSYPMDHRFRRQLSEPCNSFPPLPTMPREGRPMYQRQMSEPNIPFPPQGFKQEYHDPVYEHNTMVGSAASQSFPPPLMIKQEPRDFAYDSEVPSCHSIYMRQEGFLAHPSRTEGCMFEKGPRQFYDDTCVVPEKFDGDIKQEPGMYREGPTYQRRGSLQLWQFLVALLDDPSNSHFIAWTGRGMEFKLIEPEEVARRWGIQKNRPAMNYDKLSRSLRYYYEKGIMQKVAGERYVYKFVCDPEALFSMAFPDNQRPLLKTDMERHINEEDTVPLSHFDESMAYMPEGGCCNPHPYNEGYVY

Sequence of SPIB (Q01892 whole entry): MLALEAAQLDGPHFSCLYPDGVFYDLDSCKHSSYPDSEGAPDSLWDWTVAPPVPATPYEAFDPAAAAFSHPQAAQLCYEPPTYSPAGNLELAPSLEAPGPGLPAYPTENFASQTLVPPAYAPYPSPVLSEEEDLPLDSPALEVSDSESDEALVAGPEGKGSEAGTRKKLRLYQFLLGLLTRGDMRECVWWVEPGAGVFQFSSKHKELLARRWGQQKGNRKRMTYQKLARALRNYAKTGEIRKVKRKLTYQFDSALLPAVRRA
Sequence of HSF1 (Q00613 whole entry): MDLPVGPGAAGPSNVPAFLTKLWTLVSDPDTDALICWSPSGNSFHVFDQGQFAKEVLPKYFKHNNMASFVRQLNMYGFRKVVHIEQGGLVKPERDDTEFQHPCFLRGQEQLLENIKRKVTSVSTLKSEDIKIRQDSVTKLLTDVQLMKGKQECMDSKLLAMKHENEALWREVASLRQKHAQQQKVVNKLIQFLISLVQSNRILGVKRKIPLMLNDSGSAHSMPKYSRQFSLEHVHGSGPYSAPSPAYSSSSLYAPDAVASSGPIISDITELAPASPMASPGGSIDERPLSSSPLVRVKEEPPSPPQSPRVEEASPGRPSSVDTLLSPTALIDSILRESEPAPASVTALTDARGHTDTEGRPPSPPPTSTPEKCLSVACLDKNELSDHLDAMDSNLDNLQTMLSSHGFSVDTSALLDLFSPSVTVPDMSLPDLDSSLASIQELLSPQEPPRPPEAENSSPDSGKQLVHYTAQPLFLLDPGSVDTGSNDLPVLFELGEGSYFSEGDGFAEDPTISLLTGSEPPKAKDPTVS
Sequence of ETV5 (P41161 whole entry): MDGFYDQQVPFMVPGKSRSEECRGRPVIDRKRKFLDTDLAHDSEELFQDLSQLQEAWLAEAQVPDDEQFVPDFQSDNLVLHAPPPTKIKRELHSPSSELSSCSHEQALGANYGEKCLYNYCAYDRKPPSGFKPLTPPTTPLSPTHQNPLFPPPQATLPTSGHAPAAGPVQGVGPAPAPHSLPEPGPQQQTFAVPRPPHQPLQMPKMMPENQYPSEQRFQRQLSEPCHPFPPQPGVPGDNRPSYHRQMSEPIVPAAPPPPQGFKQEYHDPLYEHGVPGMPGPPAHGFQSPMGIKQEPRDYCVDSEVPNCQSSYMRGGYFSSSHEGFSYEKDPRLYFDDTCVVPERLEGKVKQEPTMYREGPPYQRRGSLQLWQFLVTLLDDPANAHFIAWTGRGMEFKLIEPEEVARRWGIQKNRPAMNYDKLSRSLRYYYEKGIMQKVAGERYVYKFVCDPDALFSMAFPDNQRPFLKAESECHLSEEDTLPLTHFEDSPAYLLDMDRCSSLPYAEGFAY
Sequence of ELF4 (Q99607 whole entry): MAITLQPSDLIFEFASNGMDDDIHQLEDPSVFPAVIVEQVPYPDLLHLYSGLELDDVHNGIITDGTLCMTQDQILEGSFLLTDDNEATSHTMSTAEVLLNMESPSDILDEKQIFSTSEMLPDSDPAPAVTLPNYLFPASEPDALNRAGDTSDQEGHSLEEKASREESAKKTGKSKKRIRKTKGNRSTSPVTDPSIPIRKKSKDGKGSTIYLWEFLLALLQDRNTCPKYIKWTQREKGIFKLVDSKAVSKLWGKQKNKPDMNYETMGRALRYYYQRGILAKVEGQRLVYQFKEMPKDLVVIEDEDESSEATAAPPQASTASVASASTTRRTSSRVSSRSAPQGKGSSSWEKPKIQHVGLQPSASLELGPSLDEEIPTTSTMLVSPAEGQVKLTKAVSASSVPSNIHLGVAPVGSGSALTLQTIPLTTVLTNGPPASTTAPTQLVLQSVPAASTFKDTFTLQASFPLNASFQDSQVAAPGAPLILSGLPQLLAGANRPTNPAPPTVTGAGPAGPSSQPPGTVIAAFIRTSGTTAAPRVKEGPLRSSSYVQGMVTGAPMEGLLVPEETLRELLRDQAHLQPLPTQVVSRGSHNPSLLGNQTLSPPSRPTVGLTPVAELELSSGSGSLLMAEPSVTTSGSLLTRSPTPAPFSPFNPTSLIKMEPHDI
Sequence of ELF1 (P32519 whole entry): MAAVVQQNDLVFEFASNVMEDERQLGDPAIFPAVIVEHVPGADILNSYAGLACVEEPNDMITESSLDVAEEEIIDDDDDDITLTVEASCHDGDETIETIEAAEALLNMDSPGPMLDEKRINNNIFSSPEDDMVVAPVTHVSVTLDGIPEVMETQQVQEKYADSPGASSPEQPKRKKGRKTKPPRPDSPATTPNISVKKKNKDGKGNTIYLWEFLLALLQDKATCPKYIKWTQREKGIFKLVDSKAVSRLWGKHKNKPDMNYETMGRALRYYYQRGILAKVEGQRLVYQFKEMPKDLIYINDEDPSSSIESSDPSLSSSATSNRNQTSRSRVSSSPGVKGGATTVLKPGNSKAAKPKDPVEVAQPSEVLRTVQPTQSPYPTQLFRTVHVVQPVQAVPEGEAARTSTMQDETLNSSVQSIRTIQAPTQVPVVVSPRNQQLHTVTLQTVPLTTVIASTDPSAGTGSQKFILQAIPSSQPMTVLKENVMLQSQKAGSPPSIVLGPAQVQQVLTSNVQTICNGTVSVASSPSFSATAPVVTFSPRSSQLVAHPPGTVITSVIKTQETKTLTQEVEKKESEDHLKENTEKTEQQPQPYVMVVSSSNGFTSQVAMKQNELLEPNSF

Regarding CATCTG, the binding signal in assay [1] is 1.24 fold enrichment (6-mer frequency, TF over GST control); in assay [2], 1.23 fold enrichment (6-mer frequency, TF over GST control); in [3] it was 1.37 fold enrichment (6-mer frequency, TF over GST control); in [4], 1.16 fold enrichment (6-mer frequency, TF over GST control); in [5], 1.33 fold enrichment (6-mer frequency, TF over GST control); in assay [6], 1.31 fold enrichment (6-mer frequency, TF over GST control). The binding signal in assay [7] was 1.08 fold enrichment (6-mer frequency, TF over GST control); in [8], 1.28 fold enrichment (6-mer frequency, TF over GST control); in assay [9], 1.25 fold enrichment (6-mer frequency, TF over GST control); in [10] it was 1.33 fold enrichment (6-mer frequency, TF over GST control); in assay [11], 1.2 fold enrichment (6-mer frequency, TF over GST control); in [12], 1.25 fold enrichment (6-mer frequency, TF over GST control). For the same sequence, the binding signal was 1.28 fold enrichment (6-mer frequency, TF over GST control) in [13]; 1.25 fold enrichment (6-mer frequency, TF over GST control) in assay [14]; 1.39 fold enrichment (6-mer frequency, TF over GST control) in assay [15]; 1.16 fold enrichment (6-mer frequency, TF over GST control) in assay [16]; 1.37 fold enrichment (6-mer frequency, TF over GST control) in assay [17]; 1.15 fold enrichment (6-mer frequency, TF over GST control) in assay [18]. The binding signal in [19] is 1.31 fold enrichment (6-mer frequency, TF over GST control).
